# Screening results from PubChem BioAssay.
# F-actin modifier: modifiers of F-actin cytoskeleton organization, primary screen, imaging, HUVEC, phalloidin staining, high-content imaging; HUVEC TNFa F-actin phalloidin imaging; inhibition, % at 2 µM; hit rate 0.18% among 91,000; AID 836, 2007;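 active = inhibition above the batch mean plus 3 SD and confirmed as a hit by visual image inspection, cut at about 30% in these data, passing the limit was not always enough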
# HUVEC tox TNFa: cytotoxicity in TNFa-stimulated HUVEC, primary screen, cytotoxicity control for VCAM1 expression modulator project, imaging, Hoechst nuclei count. HUVEC TNFalpha-stimulated, Hoechst cell count. cell count reduction, % at 2 µM. hit rate 0.17% among 93,000. AID 848, 2007;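 active = cell count reduction exceeding the screen mean by over 5 SD, scaled to untreated wells per plate, cut at about 78% in these data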;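 also: cells counted after 24 h of TNF alpha exposure following the 1 h pretreatment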
# E-sel TNF inh: E-selectin induction blockers in HUVEC – imaging, immunofluorescence, high content, primary screen; hit rate 0.71% among 120,000; inhibition, % at 2 µM; HUVEC TNFa-induced E-selectin immunofluorescence;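 active = inhibition above the batch mean plus 3 SD, and confirmed as a hit on visual image review, cut at about 43% in these data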;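 also: 0% = TNF-stimulated DMSO wells and 100% = unstimulated control wells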
# VCAM1 TNFa inh: inhibitors of TNFa-induced VCAM1 expression, primary screen, imaging, HUVEC, TNFa stimulus, immunofluorescence; HUVEC TNFa-induced VCAM-1 immunofluorescence, high-content imaging; hit rate 0.48% among 95,000; inhibition, % at 2 µM;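 active = inhibition above the batch mean plus 3 SD, with images confirmed as a hit by eye, cut at about 37% in these data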;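 also: 0% = TNF-stimulated DMSO wells and 100% = unstimulated control wells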
# PLAP act: PLAP enzyme activators, biochemical, luminescence, HTS; activation fold at 20 µM; purified PLAP enzyme, luminescent substrate read-out; stronger effect = higher value; hit rate 1.2% among 96,000; Alkaline phosphatase, placental type (Homo sapiens), P05187; AID 696, 2007; in the data active = activation fold above about 2
# Target sequence (P05187 whole entry, looked up): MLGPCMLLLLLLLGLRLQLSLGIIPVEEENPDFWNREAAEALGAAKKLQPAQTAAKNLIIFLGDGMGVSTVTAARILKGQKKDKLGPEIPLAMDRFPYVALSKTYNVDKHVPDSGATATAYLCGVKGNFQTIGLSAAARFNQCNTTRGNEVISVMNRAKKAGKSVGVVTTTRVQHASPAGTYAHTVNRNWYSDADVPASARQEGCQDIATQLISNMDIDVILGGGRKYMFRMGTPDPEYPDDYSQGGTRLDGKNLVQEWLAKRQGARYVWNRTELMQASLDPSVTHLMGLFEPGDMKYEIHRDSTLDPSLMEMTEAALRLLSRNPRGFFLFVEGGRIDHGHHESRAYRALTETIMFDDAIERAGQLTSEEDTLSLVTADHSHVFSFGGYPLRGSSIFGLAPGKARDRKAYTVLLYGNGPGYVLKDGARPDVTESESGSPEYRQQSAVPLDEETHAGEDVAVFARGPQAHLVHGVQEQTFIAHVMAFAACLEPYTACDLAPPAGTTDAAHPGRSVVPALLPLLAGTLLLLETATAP
# Starred values were filed as active, the others as inactive; . = no result shown. Shown are actives, neighbours in structure and some others; about 2% of the full set was active somewhere.
SMILES,F-actin modifier,HUVEC tox TNFa,E-sel TNF inh,VCAM1 TNFa inh,PLAP act
O=c1c(-c2ccc(Br)cc2)coc2c(CN3CCOCC3)c(O)ccc12,5,32,-9,62*,1.1
COc1ccc2cc(CN(CC3CCCO3)S(=O)(=O)c3ccccc3Cl)c(=O)[nH]c2c1 (centres undefined),21,-82,-17,15,2*
CCCCCCS(=O)Cc1ccccc1 (centres undefined),.,.,.,.,1.1
COc1ccc(-c2nc3ccccc3s2)cc1O,-6,-35,-17,-37,0.9
CC1Cc2cc(/C(O)=C3/C(=O)C(=O)N(CCCn4ccnc4)C3c3ccncc3)ccc2O1 (centres undefined),-27,-11,58*,6,1
CC(=O)Nc1ccc(Nc2ncnc3c2cnn3-c2ccc(C)cc2C)cc1,-9,8,.,9,2*
CN(c1ccccc1)C(c1ccc(F)cc1)c1nnnn1C1CCCC1 (centres undefined),36,-8,6,4,1
Cc1cc(N)ccc1S(C)(=O)=O,6,6,-30,11,.
COc1ccc(O)c(/C=N\NC(=O)CCn2nnc3ccccc32)c1,-29,-11,-22,-10,2.1*
COc1ccc(NC(=O)CCNS(=O)(=O)c2ccc(Br)s2)cc1,-6,-6,.,1,0.8
C/C(N)=C(/C#N)C(=O)COC(=O)c1ccncc1,-1,0,.,-21,2.3*
CSc1nc(-c2ccccc2)c(C#N)c(=O)n1C,.,.,-12,.,.
CCOC(=O)N1CCN(C(=O)COc2cccc3c2CCN(Cc2cccc(C)c2)C3=O)CC1,.,.,69*,.,.
C=C(C)CC(NCCc1ccccc1)c1ccco1 (centres undefined),.,.,72*,.,.
CC1CCN(c2nc3c(c(=O)[nH]c(=O)n3C)n2CC(C)CSc2nnnn2-c2ccccc2)CC1 (centres undefined),.,.,8,.,.
C/C(=N\NC(=O)CN(c1ccccc1Br)S(C)(=O)=O)c1ccc2c(c1)OCCO2,.,.,66*,.,.
Cc1ccc(NC(=O)CSc2nc3ccccc3c(=O)n2CCCC(=O)N2CCCC2)cc1,2,4,.,-9,1
CCCNCc1cc(OC)c(OCCC)cc1Cl,2,5,-31,12,.
c1ccc(-c2nnc(SCc3nc4ccccc4[nH]3)n2Cc2ccco2)nc1,16,-12,.,1,2.6*
COc1cc(NC(=O)CN2C(=O)NC(C)(CCC(C)C)C2=O)cc(OC)c1 (centres undefined),27,-31,-1,6,1.5
CCCCN(C(=O)CCC(=O)Nc1cc(C)on1)C(C(=O)NC(C)(C)C)c1cccc(OC)c1OC (centres undefined),-37,-10,21,14,.
Cc1cc(Cl)c(S(=O)(=O)NC(C(=O)O)C(C)C)cc1OCC(=O)NC1CCCCC1 (centres undefined),9,-12,19,2,2*
CCC(Sc1nc2n[nH]c(C)c2c(=N)n1-c1ccc(C)c(Cl)c1)C(=O)N1CCOCC1 (centres undefined),.,.,-32,.,1.1
CCOC(=O)c1nnc(-c2ccc(C)cc2)nc1Oc1ccc(Cl)cc1Cl,11,16,63*,9,1.1
C=CCn1c(=O)c2ccc(C(=O)NCc3ccccc3)cc2n(Cc2ccc(C)cc2)c1=O,.,.,9,.,.
SMILES,F-actin modifier,HUVEC tox TNFa,E-sel TNF inh,VCAM1 TNFa inh,PLAP act
O=c1cc(O)c2ccccc2[nH]1,.,.,-7,.,.
Cc1ccc2c(SCC(=O)NCc3ccco3)nc(-c3ccc(F)cc3)nc2c1,44,-9,2,12,0.9
COc1ccc(-n2nc3c(c2NC(=O)c2cc(Br)ccc2Cl)CS(=O)C3)cc1 (centres undefined),-6,-2,83*,-6,1
CCCc1cc(C(=O)NNC(=S)NCC2CCCO2)cs1 (centres undefined),.,.,58,.,.
Cc1ccccc1N(CC(=O)N/N=C/c1cc(Br)c(C)o1)S(C)(=O)=O,.,.,17,.,.
CCN1CCN(S(=O)(=O)c2ccc(Br)s2)CC1,-7,.,-8,-23,0.8
O=C(CSc1nc2ccccc2s1)c1cc2ccccc2o1,0,-26,10,19,1.1
Cc1ccc(CN2CCN(C(=O)C3CCCO3)CC2)cc1 (centres undefined),-14,0,6,16,1.3
Cc1ccc2nc(-c3ccc(NC(=O)CCN4C(=O)c5ccccc5C4=O)cc3)sc2c1,.,.,65*,.,.
Cc1ccccc1-n1c(CSC(=N)N)nc2ccccc2c1=O,-4,-24,-49,-4,2.3*
CCn1c(CNC(=O)COc2ccc(C(C)C)cc2)nnc1SCC(=O)Nc1ccccc1F,12,-13,-26,10,2*
COc1cc(NC(=O)CN2C(=O)NC(C)(CC(C)C)C2=O)cc(OC)c1 (centres undefined),43,-41,3,93*,1.3
CC(C)CCOC(=O)C1C(c2ccccc2)C(C(=O)O)C1c1ccccc1 (centres undefined),.,3,-13,-6,1.2
O=c1[nH]c2c(cc1CNCCN1CCOCC1)c(-c1cccc(F)c1)nn2-c1ccccc1,.,.,.,.,2*
O=C1C=C(NCc2ccc(Cl)c(Cl)c2)C2(CCCCC2)O1,21,-7,1,9,0.9
COc1ccc(N2C(=O)CN=C2Nc2nc(C)cc(C)n2)cc1,22,-5,18,3,2.3*
C=CCOc1ccc(/C=N/NC(=O)C(C)Sc2ccccn2)cc1OC (centres undefined),.,.,-15,.,.
COc1ccc(-n2c(COc3ccc4ccccc4c3)nnc2SCC(=O)NCc2ccco2)cc1,4,-19,.,8,2*
O=C(C[n+]1cccc(/C=N/O)c1)N1CCCc2ccccc21,.,.,0,.,.
CCc1cccc(NC(=O)CN(c2ccc(OC)cc2)S(=O)(=O)c2c(C)n[nH]c2C)c1,4,-31,16,4,2.4*
Cc1ccc(SCCNC(=O)c2cccc([N+](=O)[O-])c2C)cc1,3,-3,-18,-14,1
O=c1c2c(-c3cccs3)csc2ncn1/N=C/c1ccc(OC(F)F)cc1,2,-29,18,9,0.9
COc1cccc(N2CCN(c3ncnc4c3[nH]c3ccccc34)CC2C)c1 (centres undefined),.,.,-13,.,.
Cc1c(Nc2ccc3nonc3c2[N+](=O)[O-])c(=O)n(-c2ccccc2)n1C,.,.,0,.,.
COc1ccc(C(=O)/C=C/Nc2ccc([N+](=O)[O-])cc2C)cc1OC,-2,-4,.,2,1
SMILES,F-actin modifier,HUVEC tox TNFa,E-sel TNF inh,VCAM1 TNFa inh,PLAP act
CCN1CCN(Cc2c(C)[nH]c3ccc(C(=O)OC)cc3c2=O)CC1,8,-26,-15,96*,0.9
CCOC(=O)Cc1[nH]nc2c1C(c1cc(OC)ccc1OC)C(C#N)=C(N)O2 (centres undefined),12,2,1,-2,1.6
Cc1onc(-c2c(F)cccc2Cl)c1C(=O)Nc1nc2ccccc2[nH]1,-2,-19,0,-15,2*
Cc1csc2nc(CCNS(=O)(=O)c3cccs3)cn12,0,-4,.,4,2.9*
CN(Cc1ccccc1)c1nc2c(c(=O)n(C)c(=O)n2C)n1CCCc1ccccc1,62,-26,.,-7,2.1*
CC1CCCN(C(=O)COC(=O)c2n[nH]c3ccccc23)C1 (centres undefined),22,-26,.,0,2*
Nc1c(C(=O)NCc2ccco2)c2nc3ccccc3nc2n1CCc1ccc(F)cc1,2,-17,5,2,2*
